Test results from PubChem BioAssay AID743398 (Broad Institute, 2014).
The campaign covered roughly 300,000 compounds. About 3,600 (1.2%) were called active. What follows is part of a selection rich in actives, with near analogues and random picks from the rest. Unmarked numbers belong to inactive results. No stated cut-off is given here; in the data, active means activation above about 30% (passing the limit was not always enough); inconclusive means no clear call, values can overlap the other calls.

experiment: activation of beta-catenin signaling reporter – cell-based, plate reader, single point, primary screen (AID 743398); conditions: Wnt/beta-catenin reporter cell assay, activator, at 9.35 µM, stronger effect = higher value;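 further: 0% = neutral control wells and 100% = positive control wells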

| SMILES | activation |
| --- | --- |
| CC1CCN(C(=O)COC(=O)c2cc(=O)[nH]c3ccccc23)CC1 | -3.48% |
| O=C(CSc1nc2ccccc2o1)N1c2ccccc2Sc2ccc(Cl)cc21 | -2.83% |
| O=C(N/N=C/c1cccc([N+](=O)[O-])c1)c1ccncc1 | -0.352% |
| Cc1cc2cc3n(c2nn1)N=C(Cl)CC3 | -1.61% |
| COc1cc(OC)cc(-c2c(-c3ccc(F)cc3)c3cc(-c4ccc5cc[nH]c5c4)ccc3n2C)c1 | -17.5% |
| CCc1ccccc1NC(=O)CN1CCN(C(=O)c2cc(C3CC3)nn2-c2ccccc2)CC1 | -4.73% |
| C=CCN=C1NC(c2ccccc2)C(C(=O)OC)=C(C)N1Cc1ccc(C(F)(F)F)cc1 (configuration not stated) | -8.4% |
| COc1ccccc1N1CCN(/N=C/c2ccc(O)cc2O)CC1 | 37.4% (active) |
| Cc1ccn(-c2cccc(-n3ccc(C)n3)n2)n1 | 57.6% (active) |
| O=C(/C=C/c1cnc2ccccc2n1)NC1CCCCCC1 | 49.2% (active) |
| Cn1c(CCN2CCN(c3ccccn3)CC2)nc2cc(NS(=O)(=O)c3ccc(F)cc3)ccc21 | -2.6% |
| Cc1ccc2nc(-c3ccc(CN4CCC(n5cc(-c6ccccc6)[nH]c5=O)CC4)cc3)c(-c3ccccc3)nc2c1 | -0.633% |
| CN1CCCc2nc(-c3ccccc3)ccc21 | 28.7% |
| Cc1nn(CC(=O)Nc2ccc(F)cc2)c(=O)c2ccccc12 | -0.309% |
| Oc1cccc(/C=N/Nc2ccc(Cl)nn2)c1O | 125% (active) |
| C=CCc1c(C)nc2cc(-c3ccccc3)[nH]n2c1=O | 45.5% (active) |
| CCOC(=O)c1ccc(NC(=S)Nc2cc(C)cc(C)n2)cc1 | -1.38% |
| COC(=O)C1=C(C)N(Cc2cccc(C(F)(F)F)c2)C(=NCc2ccccc2)NC1c1ccc(Cl)cc1 (configuration not stated) | -31.1% |
| O=C(NCc1ccccc1Cl)c1csc([C@@H]2O[C@H](CO)[C@@H](O)[C@H]2O)n1 | -2.52% |
| CSCCNC(=O)c1ccc2nc(Cc3ccccc3F)oc2c1 | 42.9% (active) |
| COC(=O)c1ccc(CSc2nncn2N)cc1 | -7.5% |
| Cc1ccccc1C(=O)N[C@H](C(=O)N1CCC[C@H]1C(=O)NCc1ccccc1)C(C)C | -3.2% |
| Cc1ccc(Nc2nc(-c3ccc(O)cc3O)cs2)nc1 | 59.5% (active) |
| CC(C)[C@@H](C)/C=C/[C@@H](C)[C@H]1CC[C@@H]2[C@]1(C)CCC1[C@]23C=C[C@]2(C[C@@H](O)CC[C@]12C)N(c1ccc([N+](=O)[O-])cn1)O3 (some centres not stated) | -14.5% |

| SMILES | activation |
| --- | --- |
| O=C(NCc1cccc(C(F)(F)F)c1)c1ccc2sc(COCCO)nc2c1 | 0.012% |
| CC(=O)Nc1ccc(Nc2c3ccccc3nc3ccccc23)cc1 | -1.24% |
| Cc1cnc(NC(=O)c2ccc(Cl)nc2)s1 | 29% |
| COc1ccc(C2=NN(C(=O)c3ccccc3C(=O)O)C(c3ccccc3O)C2)cc1 (configuration not stated) | 42.7% (active) |
| COc1ccccc1Cc1c(-c2ccc(F)cc2)nc2ccc(C)cn12 | 13% |
| COC(=O)c1ccc(CSc2ccc(S(=O)(=O)N3CCCCC3)cn2)cc1 | -0.89% |
| CC(=O)c1ccc(S(=O)(=O)NCC2CCN(C(=O)C(=O)c3cccs3)CC2)cc1 | -0.884% |
| CCC(C)N(C(=O)CSc1ncnc2c1cnn2-c1ccccc1)C1CCS(=O)(=O)C1 (configuration not stated) | 0.0855% |
| Cn1c(CCN2CCCC2)nc2cc(NS(=O)(=O)c3ccccc3)ccc21 | 2.48% |
| Cc1ccc(C(=O)N/C(=C/c2cccs2)C(=O)NCC2CCCO2)cc1 (configuration not stated) | -12.8% |
| CC(NC(=O)Nc1ccc2c(c1)OCO2)c1ccncc1 (configuration not stated) | 9.83% |
| Cn1cccc1C(=O)OCC(=O)NCCc1ccccc1 | 15.6% |
| Cc1ccc(C(=O)Nc2nnc(-c3ccncc3)s2)o1 | 2.92% |
| O=C1Nc2ccccc2NC(c2ccc3c(c2)OCO3)=C1N(Cc1ccc(F)cc1)C(=O)c1ccco1 | -2.97% |
| Cc1ccc(C(=O)CSc2nnc(Cn3nnc4ccccc43)n2C)cc1 | -0.352% |
| Cc1ccc(Cc2nc(-c3cccc(C)c3)no2)cc1 | 16.6% |
| OC(c1ccccc1)c1nc(-c2cnc3ccccc3c2)cs1 (configuration not stated) | 50.7% (active) |
| O=C(CN1CCN(c2ccc(Cl)cc2)CC1)c1ccccc1 | 0.814% |
| COC(=O)C(C)Oc1ccc2c(c1)O/C(=C\c1cccc(Br)c1)C2=O (configuration not stated) | -0.1% |
| O=Cc1ccc(Oc2cccc(C(F)(F)F)c2)nc1 | 0.99% |
| Cc1cnc(NC(=O)c2ccccn2)s1 | 41.6% (active) |
| O=C(NC1CCCCCCC1)c1cccs1 | 9.38% |
| COc1cccc(/C=C2\SC(=S)N(CCCC(=O)N3CCOCC3)C2=O)c1 | 3.86% |
| CCN(C(=O)CSc1ncnc2c1cnn2-c1ccccc1)C1CCS(=O)(=O)C1 (configuration not stated) | 0.526% |

| SMILES | activation |
| --- | --- |
| COc1ccc(C2OC(CCc3ccccc3)Cc3[nH]c(=S)[nH]c(=O)c32)cc1 (configuration not stated) | -4.52% |
| COc1ccc(OC)c(CN2C(=O)CCC2(C)c2nnnn2Cc2ccccc2)c1 (configuration not stated) | -0.624% |
| CCN(CC)C(=O)CSc1ncnc2c1cnn2-c1ccccc1 | 61.3% (active) |
| O=C(COc1ccc(Br)cc1F)NCC1(N2CCCCC2)CCCCC1 | -3.51% |
| CC(=O)NC(c1cccs1)c1cc(Br)c2cccnc2c1O (configuration not stated) | -2.66% |
| COC(=O)[C@]12C[C@H](CC(=O)NCCCCc3ccccc3)C(=O)N(Cc3ccc4c(c3)OCO4)C1=C[C@H](C(C)(C)C)O[C@@H]2C | -8.78% |
| CCCC(=O)N1c2ccc(-c3csc(N)n3)cc2CC1C (configuration not stated) | 56.5% (active) |
| Cc1ccc(NC(=O)c2sccc2C)cc1[N+](=O)[O-] | 44.6% (active) |
| Cc1sc2ncnc(N3CCC(C(=O)Nc4ccc(F)cc4Cl)CC3)c2c1C | -1.16% |
| COc1ccc(C2Nc3ccccc3C(=O)N2Cc2ccccc2)cc1Cn1nnc2ccccc21 (configuration not stated) | -5.17% |
| Cc1cc(NC(=O)COc2ccccc2C#N)no1 | 19% |
| O=C(c1ccco1)N1CCN(C(=O)c2cc(-c3ccccc3F)no2)CC1 | 1.22% |
| O=C(Nc1nnc(C2CC2)s1)c1ccccn1 | 3.38% |
| Cc1ccc(-n2c(C)cc(/C=C(\C#N)C(=O)NCC3CCCO3)c2C)cc1 (configuration not stated) | 38.2% (active) |
| COC(=O)C1=C(C)N(Cc2ccccc2C(F)(F)F)C(=NCC2CC2)NC1c1cccc(Cl)c1 (configuration not stated) | -1.87% |
| CCOC(=O)Cn1c2c(n(-c3ccc(F)cc3)c1=O)C=C(c1ccccc1)[C@@H](C)C(C(=O)N(C)C1CCCCC1)=C2 | -5.16% |
| COc1cc2ccccc2cc1C(=O)Nc1ccncc1 | 11.7% |
| Cc1cc(Cl)ccc1C(=O)C1CCCN(C(=O)c2ccc3c(c2)OCO3)C1 (configuration not stated) | -2.01% |
| CC(=O)Nc1ccc(C(=O)NNC(=O)CCCCC(=O)NNC(=O)c2ccc(NC(C)=O)cc2)cc1 | 1.15% |
| C=CCc1cccc2cc(C(=O)NC3CCCC3)c(=O)oc12 | -0.536% |
| CC(=NNC(N)=O)c1ccc(Cl)c(-n2cccc2)c1 | -7.68% |
| COc1ccc(Cn2c(=O)oc3ccccc32)cc1 | 8.74% |
| CN(C)C(=O)c1cccc(-c2cnc3sc(NCc4ccc5c(c4)OCO5)nn23)c1 | -6.39% |
| CCCC(=O)N=c1sc2cccc(F)c2n1C | 5.33% |
